Measurements taken from PubChem BioAssay (Tox21).
Values without a mark were called inactive. Active and inactive are the calls of the source. Calls come from the whole dose curve; as a rule, active = well fitted curve in the direction sought with a large enough effect in the repeat runs; inconclusive = weak or mixed curves; inactive = flat fitted curve, though single readings scatter.

assay: qHTS assay to test for compound auto fluorescence at 460 nm (blue) in HepG2 cell free culture (AID 720685); settings: Cell-free culture medium, blue autofluorescence 405/460 nm; series mostly up to 91.3 µM; fluorescence, % of fluorescent control: at the top concentration
Text: U.S. Tox21 Program National Center for Advancing Translational Sciences [NCATS] NIH Chemical Genomics Center [NCGC] U.S. Environmental Protection Agency [EPA] National Institutes of Environmental Health Sciences [NIEHS] National Toxicology Program [NTP] U.S. Food and Drug Administration [FDA] Tox21 Assay Overview: Compound auto fluorescence often interferes with screening of the compound library against various biological targets and signaling pathways. Some of these compounds may have fluorophoric properties. Such properties may interfere with the assay outputs resulting in false positives and/or negatives. To decrease such complications and ensure the compound activities are relevant in terms of biological response, the Tox21 10K compound library was screened for auto fluorescence. From the fluorophores used as reporter signals in our screening assays, the auto fluorescence equivalencies of compounds against three fluorophores have been evaluated: Triamterene, Fluorescein and Rose Bengal sodium for blue, green and red fluorescence, respectively. The fluorescence intensities were measured using Excitation/Emission wavelengths at 405/460nm, 485/535nm and 540/590nm for blue, green and red labels, respectively. This assay includes the blue fluorescence data.
Tox21 Assay Protocol Summary: 5 uL of culture medium (MEM containing 10% FBS) per well was dispensed into black wall/clear bottom 1536-well plates using a Multidrop Combi Dispenser (ThermoFisher Scientific, Waltham, MA). After 23 nL compound or DMSO vehicle was transferred into assay plate by a pintool work station (Kalypsys, San Diego, CA), fluorescence intensities in the assay plates were measured by an Envision (PerkinElmer, Shelton, CT) plate reader using three labels for measuring blue, green and red fluorescence at […] 460, 535 and 590nm respectively.
% is set by controls: 0 for no effect and ±100 for the full control effect.

| Compound | fluorescence, % of fluorescent control | outcome |
| --- | --- | --- |
| CN(C)CCOc1ccccc1Cc1ccccc1 | -0.135% [at 46 µM] | – |
| NC/C=C/C(=O)O | -0.0271% [at 46 µM] | – |
| NC1=NCC2c3ccccc3Cc3ccccc3N12 (stereo not given) | 0.0181% [at 46 µM] | – |
| COc1cc2c(cc1N)oc1ccccc12 | -0.0154% [at 95.7 µM] | – |
| O=Cc1ccc(F)c(Br)c1 | -0.0391% | – |
| CO[C@@]1(NC(=O)CSCC#N)C(=O)N2C(C(=O)O)=C(CSc3nnnn3C)CS[C@@H]21 | 0.067% [at 46 µM] | – |
| CN1CCN(C2=Nc3cc(F)ccc3Cc3ccccc32)CC1 | -0.13% [at 46 µM] | – |
| CCN(CC)CCNC(=O)COc1ccc(Cl)cc1 | -0.0878% [at 46 µM] | – |
| CCCCC(CC)COC(=O)COc1cc(Cl)c(Cl)cc1Cl (stereo not given) | 0.0243% | – |
| CN(C)C(=O)NC1(c2ccccc2)CCN(CCC[C@]2(c3ccc(Cl)c(Cl)c3)CCCN(C(=O)c3ccccc3)C2)CC1 | -0.114% [at 18.6 µM] | – |
| O=C1CCN(c2ccccc2)N1 | -0.0369% | – |
| CC1(C)S[C@@H]2[C@H](NC(=O)C(C(=O)O)c3ccccc3)C(=O)N2[C@H]1C(=O)O (stereo not given in full) | -0.155% [at 46 µM] | – |
| COc1ccc(Nc2ccc(OC)cc2)cc1 | 0.0139% [at 95.7 µM] | – |
| CC(=O)N[C@@H](CC(C)C)C(=O)O | -0.0954% [at 46 µM] | – |
| CC1=C(CC(=O)O)c2cc(F)ccc2/C1=C\c1ccc(S(C)(=O)=O)cc1 | -0.0126% [at 46 µM] | – |
| COc1cc(Cl)ccc1Cl | -0.0564% [at 95.7 µM] | – |
| CCOC(=O)c1ccccc1O | – | inactive |
| C[C@]12C(=O)OC(=O)[C@H]1[C@H]1C=C[C@@H]2C1 | -0.0329% | – |
| CC(C)(C)c1ccc(OC(=O)c2ccccc2O)cc1 | 0.0796% | – |
| CC(C)OC(C)C | 0.0283% [at 95.7 µM] | – |

| Compound | fluorescence, % of fluorescent control | outcome |
| --- | --- | --- |
| CC1(O)CSC(C)(O)CS1 (stereo not given) | 2.44% | – |
| CN1[C@@H]2CC[C@H]1CC(OC(=O)c1c[nH]c3ccccc13)C2 (stereo not given in full) | -0.0061% [at 46 µM] | – |
| CCN(CCCc1ccccc1)CCCc1ccccc1 | 0.009% [at 18.6 µM] | – |
| Cc1ccc(C(C)C)cc1O | 0.0555% | – |
| CCCNC(C)C(=O)Nc1c(C)csc1C(=O)OC (stereo not given) | -0.0067% [at 18.6 µM] | – |
| Cc1ccc([N+](=O)[O-])cc1Cl | 0.116% [at 95.7 µM] | – |
| CC1=NN(c2cc(Cl)c(S(=O)(=O)O)cc2Cl)C(=O)C1N=Nc1ccc(S(=O)(=O)O)cc1 (stereo not given) | -0.0481% | – |
| OC[C@H]1O[C@@H](O[C@H]2[C@H](O)[C@@H](O)[C@H](O)O[C@@H]2CO)[C@H](O)[C@@H](O)[C@H]1O | 0.0333% | – |
| COc1cc(C)ccc1C(C)C | -0.013% | – |
| CC[C@H]1CC[C@H](NCc2cc3c(cc2OC)[C@H]2C[C@H]2C(=O)N3C)[C@H](c2ccccc2)N1 | 0.251% | – |
| CCCCCCC | -0.0332% [at 95.7 µM] | – |
| CC1(C)C(=O)N(Cl)C(=O)N1Br | -0.136% | – |
| C=CC1CO1 (stereo not given) | -0.0008% [at 95.7 µM] | – |
| CC1CN(c2ccccc2)NC1=O (stereo not given) | 0.0135% | – |
| O=C1CCCCC1C1CCCCC1 (stereo not given) | 0.0211% | – |
| O=C1CCCCCCCCCCC(=O)OCCO1 | 0.0369% | – |
| CC1=CC(=O)CC(C)(C)C1=O | 0.0149% [at 95.7 µM] | – |
| N#Cc1ccc(C(c2ccc(C#N)cc2)n2cncn2)cc1 | – | inactive |
| CCCCCCCCc1ccc(S(=O)(=O)O)cc1 | 0.0897% | – |
| O=c1oc2c(O)c(O)cc3c(=O)oc4c(O)c(O)cc1c4c23 | 0.0862% [at 46 µM] | – |
